The campaign covered roughly 69,000 compounds. About 50 (0.07%) showed an effect of 50% or more. This is one part of a sample in which strong results are shown more often than they occur.
The compounds below were run against Lysine--tRNA ligase (Plasmodium falciparum (isolate 3D7)) (UniProt Q8IDJ8) (assay: Pf-KRS-1 (Lysyl-RNA Synthetase-1, KRS-1, cytosolic KRS) from Plasmodium falciparum. Inhibitor assay, 384 well plate, luminescence read.). Details: 30 µM.
Assay type: functional
Set-up: scale not given: in the data most compounds retested in dose-response had high values

Lysine--tRNA ligase (Plasmodium falciparum (isolate 3D7)), sequence (Q8IDJ8 1-583): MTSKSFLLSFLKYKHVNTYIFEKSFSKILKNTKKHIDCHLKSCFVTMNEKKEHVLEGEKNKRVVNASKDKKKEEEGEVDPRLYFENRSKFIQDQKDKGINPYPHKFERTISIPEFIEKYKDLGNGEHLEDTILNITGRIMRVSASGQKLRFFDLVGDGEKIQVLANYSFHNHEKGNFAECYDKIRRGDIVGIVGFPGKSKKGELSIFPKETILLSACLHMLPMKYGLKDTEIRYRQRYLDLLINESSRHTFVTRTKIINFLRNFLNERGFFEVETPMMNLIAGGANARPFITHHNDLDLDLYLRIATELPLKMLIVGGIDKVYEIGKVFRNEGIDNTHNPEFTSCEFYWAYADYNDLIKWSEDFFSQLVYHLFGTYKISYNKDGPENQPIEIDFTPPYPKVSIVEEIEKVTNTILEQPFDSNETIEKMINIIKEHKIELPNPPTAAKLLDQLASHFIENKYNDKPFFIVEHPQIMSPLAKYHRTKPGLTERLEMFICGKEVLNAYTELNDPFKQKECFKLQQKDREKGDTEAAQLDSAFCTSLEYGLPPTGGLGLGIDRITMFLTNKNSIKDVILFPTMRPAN

| SMILES | Percent Effect [%] |
| --- | --- |
| CC(O)(CNc1ccc(Cl)c(C#N)n1)c1ccccc1 (stereo not drawn) | 8.49 |
| COc1ccc(CC(=O)N2CC[C@@H]3CN(C)S(=O)(=O)[C@@H]3CC2)cc1 | 3.63 |
| CN(Cc1ccsc1)C(=O)Nc1ccc(=O)n(C)c1 | 28.4 |
| c1cnc2c(-c3nccn3C[C@@H]3CCCN4CCCC[C@H]34)cccc2c1 | 1.5 |
| CCO[C@@H]1CN(S(=O)(=O)c2cn(C)cn2)[C@@H]2CCCO[C@@H]21 | 3.16 |
| COCCN(C(=O)c1cnccn1)c1nc2c(s1)CCc1c-2cnn1C | 8.73 |
| Cn1nc2c(cc1=O)CN(Cc1nc(-c3ccco3)no1)CC2 | 5.02 |
| O=C(c1ccncc1)N1C[C@@H]2CC[C@H](C1)N(C(=O)C1CCCC1)C2 | -0.475 |
| CCC1CCC(CNC(=O)c2c[nH]c(=O)c(Cl)c2)CC1 (stereo not drawn) | 67.6 |
| COCc1cnc2n1CCN(C(=O)c1ccc3ccccc3n1)C2C (stereo not drawn) | 10.7 |
| O=C1CC(c2ccccc2F)c2c(n3ccsc3nc2=O)N1 (stereo not drawn) | 6.5 |
| O=C(Nc1ccccc1)[C@H]1C[C@@H]2CN(S(=O)(=O)c3ccccc3)C[C@H]1O2 | 1.2 |
| CO[C@@H]1CCN(S(=O)(=O)c2cccnc2)[C@@H]2CN(CC3CC3)C[C@@H]21 | 4.3 |
| Cc1ncncc1C(=O)N1C[C@H]2CC[C@@H]1CN(C(=O)c1ccncc1)C2 | 4.91 |
| CCCN(C(=O)c1cnc(C)cn1)c1nc2c(s1)CCc1c-2cnn1C | 40.4 |
| CCOCC1CN(Cc2ccc(F)cc2)Cc2nn(CC3CC3)cc21 (stereo not drawn) | 3.6 |
| CC(C)C(=O)N1CCN(C(=O)c2cc(C(C)C)no2)[C@H]2CS(=O)(=O)C[C@H]21 | 2.34 |
| CCCn1cc(NC(=O)c2ccc(NC(=O)NC3CC3)cc2)ccc1=O | 3.05 |
| CCN(Cc1cccc(F)c1)c1ccc2nnnn2n1 | 50.8 |
| Cn1cc(NC(=O)N2CCC(CN3CCCC3)CC2)ccc1=O | 0.985 |
| COC[C@@]12CCO[C@@H]1CCN(Cc1ccccc1OC)C2 | 6.78 |
| CN1[C@H](CN2CCCC2)C[C@@H]2CN(C(=O)Cc3cccs3)CC[C@@H]21 | -1.4 |
| Cc1nnc(NC(=O)NCc2ccoc2)s1 | 0.941 |
| Cc1cccc(S(=O)(=O)N2CC[C@H]3[C@H]2CCN3c2ncccn2)c1 | 1.51 |
| CNc1nc2c(s1)C(c1cccc(Cl)c1Cl)CC(=O)N2 (stereo not drawn) | 29.5 |
| O=C1CC[C@]2(CC[C@@H](NCc3ccc4c(c3)OCO4)CC2)N1 | -2.96 |

| SMILES | Percent Effect [%] |
| --- | --- |
| Cc1noc([C@]23COC[C@H]2CN(C(C)C)C3)n1 | 2.71 |
| COc1ccc(C2CC(=O)Nc3nc(N4CCOCC4)sc32)c(OC)c1 (stereo not drawn) | 86.4 |
| CN(C)C(=O)[C@@H]1C[C@@H]2CCN(C3CCOCC3)C[C@H]2O1 | 1.18 |
| Cn1cc(NC(=O)N2CCC(c3ccccc3)CC2)ccc1=O | 45.4 |
| N#Cc1cc2c(=O)n(CC(O)Cc3ccccc3)ccc2[nH]c1=O (stereo not drawn) | 4.36 |
| CCCN(C(=O)COC)c1nc2c(s1)CCc1c-2cnn1C | 74.8 |
| CCOCC(=O)N1CC[C@@H]2O[C@@H](C)C[C@H]2C1 | 2.15 |
| COc1cccc(-c2n[nH]c3c2CN(C(=O)c2cc(C)n(C)n2)CC3)c1 | -1.18 |
| O=C(c1ccc[nH]1)N1C[C@H](OCc2ccccn2)[C@H]2COC[C@H]21 | -1.37 |
| COCCNC(=O)[C@H]1C[C@@H]2CCN(CCc3ccccc3)C[C@@H]2O1 | 1.68 |
| CNc1nc2c(s1)C(c1ccc(F)cc1Cl)CC(=O)N2 (stereo not drawn) | 82 |
| c1cnc(N2CC[C@@H]3CN(Cc4ccncc4)CCO[C@@H]3C2)nc1 | 4.97 |
| O=C(NCC1CC1)[C@@H]1CC[C@@H]2[C@@H](CCN2Cc2ccco2)O1 | -0.532 |
| CC1(C)CC(N2Cc3nc(N)ncc3C2=O)CC(C)(C)N1 | 1.77 |
| O=C1CC(c2ccccc2C(F)(F)F)c2sc(N3CCOCC3)nc2N1 (stereo not drawn) | 82.6 |
| Cc1cccc(-c2noc(CN3CCc4nn(C)c(=O)cc4C3)n2)c1 | 68.9 |
| COc1cccc(CN2C[C@@H]3COC[C@]3(CNC(=O)C3CC3)C2)c1 | 4.5 |
| O=C(c1ccc(=O)[nH]n1)N1CCCC1C1CCCC1 (stereo not drawn) | 9.62 |
| Cc1cccc(NC2CCc3c2[nH]c(=O)n(C2CCCCC2)c3=O)c1C (stereo not drawn) | 32.2 |
| CC(O)(CNc1ccc(Cl)c(C#N)n1)c1ccsc1 (stereo not drawn) | 59 |
| COCCN(C(=O)c1ccccn1)c1nc2c(s1)CCc1c-2cnn1C | 52.4 |
| COc1ccc(C2CC(=O)Nc3c2cnn3C)cc1 (stereo not drawn) | -3.99 |
| O=c1[nH]c2c(c(=O)n1C1CCCCC1)CCC2NCCc1ccccc1 (stereo not drawn) | 55.6 |
| Cc1cc(CN2C[C@@H]3CN(Cc4ccsc4)CCO[C@@H]3C2)no1 | 3.95 |
| Cc1ccc(-c2ccc(C3CNCCO3)nc2)cc1 (stereo not drawn) | 5.24 |
| COC(=O)c1ccc2ccn(CC3COCCO3)c(=O)c2c1 (stereo not drawn) | 26.4 |

| SMILES | Percent Effect [%] |
| --- | --- |
| Cc1cccc(CO[C@H]2CN(c3nnc(C)s3)[C@@H]3CCCO[C@H]23)n1 | 3.74 |
| COc1cccc(CNCc2ccnc(N3CCOCC3)c2)c1OC | 5.86 |
| COc1ccc(CN2C[C@@H]3COC[C@@H](CC(=O)N4CCCC4)[C@@H]3C2)cc1 | 4.49 |
| CSCC[C@H]1CN2CCC[C@H]2CN1Cc1coc2ccc(C)cc2c1=O | -1.05 |
| CCC(=O)N1CC[C@H]2C(=O)N(Cc3ccc(OC)cc3)CCO[C@H]2C1 | 4.55 |
| CCCn1cc(NC(=O)c2ccncc2)ccc1=O | 36.1 |
| O=c1c(CN2CCOCC2)coc2ccc(Cl)cc12 | 28.3 |
| CNc1nc2c(s1)C(c1cccc(F)c1F)CC(=O)N2 (stereo not drawn) | 50.5 |
| CNc1nc2c(s1)C(c1ccccc1F)CC(=O)N2 (stereo not drawn) | 79.2 |
| Cc1cc(Br)c(O)c(-c2nc(N3CCOCC3)sc2C)c1 | 2.13 |
| CCCn1cc(NC(=O)c2ccc(S(C)(=O)=O)cc2)ccc1=O | 79.3 |
| CS(=O)(=O)NC[C@@H]1OC[C@H]2CN(Cc3ccccc3)CC[C@H]21 | 3.37 |
| Cc1nccc([C@H]2C[C@@H]3CCN(S(C)(=O)=O)C[C@H]3O2)n1 | -0.787 |
| CN1C[C@H]2CNC[C@@]2(C(=O)N2CCN(c3ncccc3C#N)CC2)C1 | 4.21 |
| Cn1ncc2c1NC(=O)CC2c1ccccc1Br (stereo not drawn) | 1.2 |
| CCCn1cc(NC(=O)c2cccnc2O)ccc1=O | 10.4 |
| CS(=O)(=O)N1C[C@@H]2COC[C@@H](CC(=O)N3CCCCO3)[C@@H]2C1 | -2.78 |
| O=C1CO[C@H]2CN(C3CCOCC3)C[C@H]2N1Cc1ccccn1 | 2.85 |
| COc1ccc(CNC(=O)Nc2ccc(CN3CCOC3=O)cc2)cc1 | 0.788 |
| CC(NC(=O)C1=NN(C)C(=O)CC1)c1ccc(Cl)cc1 (stereo not drawn) | 6.56 |
| O=C(Nc1cnccn1)[C@H]1C[C@H]2OCC[C@H]2N(c2ncc(F)cn2)C1 | 11.9 |
| COc1ccc(CNC(=O)Nc2ccc(=O)n(C)c2)cc1 | 77.6 |
| CN1C[C@@H]2CC[C@H](CC1=O)N2C(=O)c1ccc(-c2ccccc2)[nH]c1=O | 16.3 |
| COCCN1CCO[C@H]2CN(Cc3cccc(C)n3)C[C@H]21 | 2.71 |
| CC(C)Oc1ccccc1C1CC(=O)Nc2nc(N3CCOCC3)sc21 (stereo not drawn) | 82.6 |
| Cn1cc(NC(=O)NCc2ccoc2)ccc1=O | 58.5 |
